Experimental data reported in PubChem BioAssay AID2242 (National Center for Advancing Translational Sciences (NCATS), 2010).
Hit rate of the full screen: of about 200,000 compounds, about 720 (0.36%) were called active. Another 8% or so got no clear call; they are omitted. Calls come from the whole dose curve; as a rule, active = well fitted activation curve with a large enough effect; inconclusive = small, poorly fitted or top-dose-only effect, or effect the other way, or another doubt; inactive = flat fitted curve, though single readings scatter. The list shows a part of the results.

Target: Lysosomal alpha-glucosidase (Homo sapiens) (UniProt P10253)
Test: qHTS Assay for Activators of Human alpha-Glucosidase as a Potential Chaperone Treatment of Pompe Disease; note: nearly all actives have a fitted effect of over 80% in size
Conditions: purified enzyme, 4-MU-alpha-glucoside fluorescence, 20 min
From the text: NIH Chemical Genomics Center [NCGC] NIH Molecular Libraries Probe Production centers Network [MLPCN] MLPCN Grant: 1R03MH084841-01 Assay Submitter (PI): Wei Zheng NCGC Assay Overview: Alpha-glucosidase is responsible for hydrolysis of terminal, non-reducing 1,4-linked alpha-D-glucose residues with release of alpha-D-glucose. It is a lysosomal hydrolase that is required for the degradation of a small percentage (1-3%) of cellular glycogen in human. Deficiency of this enzyme results in glycogen-storage disease type II (GSDII), also referred to as Pompe disease, an autosomal recessive disorder. Structurally normal glycogen is accumulated in lysosomes and cytoplasm in affected patients, primarily in muscle tissues. Excessive glycogen storage within lysosomes may interrupt normal functioning of other organelles and leads to cellular injury. In turn, this leads to enlargement and dysfunction of the entire organ involved (eg, cardiomyopathy and muscle weakness). It has reported that the improper folding and trafficking of alpha-glucosidase resulting from the genetic mutations may account for a significant number of Pompe patients. […] We optimized this alpha-glucosidase assay in 1536-well plate format for identifying the novel small molecule inhibitors with the structures other than the sugar analogs in order to develop the new pharmacological chaperones, but are also able to detect potential activators. In conjunction with assays against alpha-galactosidase (AID 1467), fluorogenic false positive compounds can be identified.
NCGC Assay Protocol Summary: This is a fluorogenic enzyme assay with 4-methylumbelliferyl-alpha-D-[…] as the substrate and human alpha-glucosidase as the enzyme preparation. Upon the hydrolysis of this fluorogenic substrate, the resulting product, 1. 4-methyllumbelliferone, can be excited at 365 nm and emits at 440 nm which can be detected by a standard fluorescence plate reader. Data were normalized to the controls for basal activity (without enzyme) and 100% activity (with enzyme). In the AC50 values were determined from concentration-response data modeled with the standard Hill equation. Assay buffer: 50 mM citric acid (titrated with potassium phosphate to pH 5.0), 0.005% Tween-20, pH 5.0. (pH 5.0 is an optimal condition for this enzyme assay) 1536-well assay protocol for the human alpha-glucosidase: (1) Add 2 ul/well of enzyme (4 nM final) (2) Add 23 nL compounds in DMSO solution. The final titration was 0.7 nM to 77 uM. (3) Add 1 ul of substrate (400 uM final) (4) Incubate at room temperature for 20 min. (5) Add 2 ul stop solution (1M NaOH and 1M Glycine mixture, pH 10) (6) Detect the assay plate in a ViewLux plate reader (PerkinElmer) with Ex=365 nm and Em=440nm. Keywords: Alpha-glucosidase, Pompe Disease, pharmacological chaperone, chaperone therapy, high throughput screening, alpha-glucosidase inhibitor, MLSMR, MLSCN, NIH Roadmap, qHTS and NCGC
Potency is the fitted concentration of half-maximal effect.

| SMILES | Potency |
| --- | --- |
| COC(=O)c1ccc(C(=O)OC)c(NC(=O)Oc2ccccc2)c1 | 31.6 µM (active) |
| CCCCCn1c(N)c(C(=O)NCCN2CCOCC2)c2nc3ccccc3nc21 | 35.5 µM (active) |
| CCOC(=O)c1c(N)n(Cc2ccco2)c2nc3ccccc3nc12 | 39.8 µM (active) |
| CC(=O)N1CCC2(CC1)CC(=O)c1cc(OCC(=O)N3CCC4(CC3)OCCO4)ccc1O2 | 31.6 µM (active) |
| COc1ccc(-c2cc(=NCCC(=O)O)c3cc(C)ccc3o2)cc1 | 28.2 µM (active) |
| COCCN1Cc2cc(=O)n3c([nH]c4ccccc43)c2C1=N | 31.6 µM (active) |
| CCCCn1c(N)c(C(=O)OCC2CCCO2)c2nc3ccccc3nc21 (centres undefined) | 35.5 µM (active) |
| Nc1c(C(=O)OC2CCCCC2)c2nc3ccccc3nc2n1CC1CCCO1 (centres undefined) | 35.5 µM (active) |
| CCOP(=O)(OCC)c1nc(-c2cccc3ccccc23)oc1N1CCOCC1 | 39.8 µM (active) |
| Nc1c(C(=O)NCCN2CCOCC2)c2nc3ccccc3nc2n1Cc1ccco1 | 39.8 µM (active) |
| CCOC(=O)c1c(N)n(CCCOC(=O)c2ccco2)c2nc3ccccc3nc12 | 35.5 µM (active) |
| CC(C)CCn1c(N)c(C(=O)NCc2cccs2)c2nc3ccccc3nc21 | 28.2 µM (active) |
| CCCNC(=O)c1c(N)n(CC2CCCO2)c2nc3ccccc3nc12 (centres undefined) | 31.6 µM (active) |
| COCCCn1c(N)c(C(=O)OC(C)COC)c2nc3ccccc3nc21 (centres undefined) | 39.8 µM (active) |
| CCCCn1c(NC(=O)c2ccc(Br)o2)c(C(=O)OCC)c2nc3ccccc3nc21 | 35.5 µM (active) |
| CC(C)CCn1c(N)c(C(=O)OCC2CCCO2)c2nc3ccccc3nc21 (centres undefined) | 31.6 µM (active) |
| COCCNC(=O)c1c(N)n(Cc2ccco2)c2nc3ccccc3nc12 | 31.6 µM (active) |
| COP(=O)(OC)c1nc(-c2cccc3ccccc23)oc1N1CCCCC1 | 35.5 µM (active) |
| N#Cc1c(Cl)nc(Cl)c2c1CCN(Cc1ccccc1)C2 | 31.6 µM (active) |
| CCOP(=O)(OCC)c1nc(-c2cccc3ccccc23)oc1N1CCCCC1 | 35.5 µM (active) |

| SMILES | Potency |
| --- | --- |
| CC(C)CCOC(=O)c1c(N)n(CC2CCCO2)c2nc3ccccc3nc12 (centres undefined) | 39.8 µM (active) |
| O=C(c1cc2c(s1)-c1ccccc1OC2)N1CCC2(CC1)OCCO2 | 39.8 µM (active) |
| N#CC1=C(N)Oc2c(c(=O)oc3ccccc23)C1c1ccc(OC(=O)N2CCOCC2)cc1 (centres undefined) | 35.5 µM (active) |
| CN1CCc2c(C#N)c(Cl)nc(Cl)c2C1 | 35.5 µM (active) |
| COC(=O)c1c(N)n(Cc2ccc(OC)cc2)c2nc3ccccc3nc12 | 35.5 µM (active) |
| CC(C)OC(=O)c1c(N)n(CC2CCCO2)c2nc3ccccc3nc12 (centres undefined) | 35.5 µM (active) |
| COP(=O)(OC)c1nc(-c2cccc3ccccc23)oc1NCCc1ccccc1 | 31.6 µM (active) |
| CCOP(=O)(OCC)c1nc(-c2cccc3ccccc23)oc1NCCc1ccc(OC)cc1 | 31.6 µM (active) |
| CCOC(=O)c1c(N)n(Cc2ccc(OC)cc2)c2nc3ccccc3nc12 | 25.1 µM (active) |
| COc1ccc(-c2cc(=NCCCCCC(=O)O)c3cc(C)ccc3o2)cc1 | 31.6 µM (active) |
| COc1ccc(CNc2oc(-c3cccc4ccccc34)nc2P(=O)(OC)OC)cc1 | 35.5 µM (active) |
| CCCOC(=O)c1c(N)n(Cc2cccs2)c2nc3ccccc3nc12 | 39.8 µM (active) |
| COCCOC(=O)c1c(N)n(Cc2ccco2)c2nc3ccccc3nc12 | 35.5 µM (active) |
| COCCOC(=O)c1c(N)n(Cc2ccc(OC)cc2)c2nc3ccccc3nc12 | 35.5 µM (active) |
| CC(C)OCCCNC(=O)c1c(N)n(CC2CCCO2)c2nc3ccccc3nc12 (centres undefined) | 39.8 µM (active) |
| COCCCn1c(N)c(C(=O)OCCOC)c2nc3ccccc3nc21 | 31.6 µM (active) |
| CCC(C)OC(=O)c1c(N)n(Cc2cccs2)c2nc3ccccc3nc12 (centres undefined) | 35.5 µM (active) |
| CC(C)(C)OC(=O)c1c(N)n(Cc2ccco2)c2nc3ccccc3nc12 | 35.5 µM (active) |
| COCCOC(=O)c1c(N)n(Cc2ccccc2)c2nc3ccccc3nc12 | 35.5 µM (active) |
